Among all 360,000 compounds or so, about 11,000 (3.1%) were called active. About 2% were inconclusive and are not listed. The sample holds actives, similar compounds and a random draw of the others, so the mix is not that of the screen. Values without a mark were called inactive. Cut-off read from the data, not from the text of the source: active = fluorescence intensity above about 16000; inconclusive = no clear call, values can overlap the other calls; inactive = below that.

The assay can be described thus: counter-screen for toxin protease inhibitors: compound fluorescence, primary screen, artefact control for toxin protease inhibitor project, biochemical, multiplex microsphere, HTS (AID 624483). Particulars: compound autofluorescence counterscreen, microsphere flow cytometry; hits give high values.
`O=C(Nc1ccc(Cl)cc1)c1csc([C@H]2C[C@H](O)[C@@H](CO)O2)n1`: the fluorescence intensity is 2790. Then `Cc1nn(Cc2ccc(C(=O)N3N=C(C(F)F)CC3(O)C(F)F)cc2)c(C)c1[N+](=O)[O-]` (stereo unspecified), with 20600 (active). The same measure for `CCOC(=O)c1c(NC(=O)CSc2nccc(=O)[nH]2)sc(C)c1C`: 4560; for `COc1ccc(-c2csc(C(O)c3cccc(Cl)c3)n2)cn1` (stereo unspecified): 3880. The same measure for `CC(=O)c1ccc(Nc2nc(C(N)c3ccccc3Cl)cs2)cc1` (stereo unspecified): 3780. Regarding `CCOc1cc2[nH]c(=O)n(Cc3ccc(C(=O)NCCCN4CCCC4=O)cc3)c(=O)c2cc1OCC`, the fluorescence intensity is 4740.

Turning to `CC1CCCC(NC(=O)c2cccc(N3CCCC3=O)c2)C1C` (stereo unspecified), the fluorescence intensity was 2560. The same measure for `Cc1cc(C)nc(NC(=O)Nc2ccccc2C(F)(F)F)n1`: 21400 (active); for `Clc1ccc(-c2cccc3nccn23)cc1`: 3770.

`O=C(CNC(=O)c1ccccc1F)c1ccc(Br)cc1`: the fluorescence intensity is 4100. Then `CCOc1cc(C)c(Cl)cc1S(=O)(=O)n1nnc2ccccc21`, with 10500; and `Cc1noc(C)c1C(=O)NCC1COc2ccccc2O1` (stereo unspecified), with 6410; and `CC(=O)N1Cc2cc(C(=O)NCc3cccc(F)c3)nc(-c3cccc(C4=CCCC4)c3)c2[C@H]1CCO`, with 5550.

For the compound `CN1OC[C@@H]2CN(C(=O)c3cccc4ccccc34)[C@H](c3ccc(N4CCCCC4)cc3)C[C@@H]21`, the fluorescence intensity is 11700. Then `C=CCc1cccc2cc(C(=O)N3CCN(C(=O)OCC)CC3)c(=O)oc12`, with 19200 (active); and `COC(=O)C1[C@H]2SC(C)(C)C(C(=O)OC)N2C(=O)N1Cc1nc2ccccc2s1` (stereo partly specified), with 3920. The same measure for `C[C@H]1Cn2cnc(C(=O)N[C@@H](Cc3c[nH]c4ccccc34)C(=O)OC(C)(C)C)c2C(=O)N1`: 3860; for `Cc1ccccc1C(OCCN(C)C)C1CCCCC1` (stereo unspecified): 2370; for `CCCN(CCC)C(=S)Nc1cc(C(=O)OC)ccc1C(=O)OC`: 2240. The same measure for `Cc1ccccc1CSc1nnc(CCCCCNC(=O)OC(C)(C)C)o1`: 3660. With `CC(C)CCNC(=O)C(C)N(C(=O)Cn1nnc(-c2ccc(F)cc2)n1)C1CCCC1` (stereo unspecified), the fluorescence intensity is 23500 (active).

For the compound `CC(=O)NC(c1ccccc1)c1nc(-c2cccc(C(C)C)c2)cs1` (stereo unspecified), the fluorescence intensity is 3400.

As to `O=C(COC(=O)c1n[nH]c2ccccc12)Nc1ccccc1Br`, the fluorescence intensity is 3780. Then `CC(C)(C)Cc1c(C2CCCCC2)nc2ccc(Br)cn12`, with 5440; and `CC(=O)NC(c1cccc(F)c1)c1nc(-c2cccc(F)c2)cs1` (stereo unspecified), with 2910; and `Cc1ccc(NC(=O)c2ccco2)cc1`, with 3370. In the case of `COCc1[nH]nc2c1C(C1C=CCCC1)C(C#N)=C(N)O2` (stereo unspecified), the fluorescence intensity is 11600.

For the compound `CC1(C(=O)OCC(=O)Nc2ncc(Cl)cc2Cl)CC1(Cl)Cl` (stereo unspecified), the fluorescence intensity was 4330.

Regarding `COc1ccc(C(=O)Nc2nc(-c3ccc(S(=O)(=O)N4CCOCC4)cc3)cs2)cc1`, the fluorescence intensity was 20400 (active). Then `COc1cncc(-c2cnc3sc(NCCc4ccccn4)nn23)c1`, with 3330. The same measure for `COc1ccc(/C=N/n2nnnc2N)cc1OC`: 4170; for `COCCNC(=O)C1(C)CCCN(Cc2cccc(F)c2)C1` (stereo unspecified): 2750; for `Cc1cc(N=CC2=C(O)CCCC2=O)no1`: 3160.

For the compound `CC1(C(=O)NCc2ccc(F)c(F)c2)Cc2c(-c3ccc4c(c3)OCO4)ccnc2O1` (stereo unspecified), the fluorescence intensity is 2890.

Turning to `Cc1ccc(-n2c(=O)c(C#N)cc3c(=O)n4ccccc4nc32)cc1C`, the fluorescence intensity is 24200 (active). For the compound `O=C(c1cc2nc(-c3ccccc3)cc(-c3ccccc3)n2n1)N1CCC2(CC1)OCCO2`, the fluorescence intensity was 2800.

As for `Cc1ccc(C)c(S(=O)(=O)N2CCN(c3ncnc4sccc34)CC2)c1`, the fluorescence intensity is 3890. Then `O=C(NCc1nnnn1-c1ccc(Cl)cc1)c1ccc([N+](=O)[O-])o1`, with 3830; and `CCOc1ccccc1C1C(C(=O)OC)=CN(C)C=C1C(=O)OC`, with 19700 (active); and `CC(=O)c1cccc(-c2cnc3c(NC=O)cc(-c4ccc(N(C)C)cc4)cn23)c1`, with 3260.

With `Cc1ccc(NC(=O)C2(N3CCC3=O)CCCCC2)cc1`, the fluorescence intensity was 2510.

As for `COCCn1c(SCC(=O)Nc2cc(Cl)ccc2OC)nc2c(c1=O)SC(C)C2` (stereo unspecified), the fluorescence intensity is 4110. On to `COc1ccc(-c2cc(C(=O)N3CCN(c4ccc(F)cc4)CC3)no2)cc1`, for which the fluorescence intensity is 6330. Then `COc1ccc(/C(O)=C2/C(=O)C(=O)N(CCCN(C)C)C2c2ccccc2)cc1OC` (stereo unspecified), with 21200 (active). The same measure for `COc1ccc(S(=O)(=O)NC(C)C(=O)N2CCCCCC2)cc1` (stereo unspecified): 3500; for `COc1cccc(-c2cc3nc(NCc4ccccc4OC)n(C)c(=O)c3s2)c1`: 2860.

As for `Cc1cc(C)n2nc(SCC(=O)NC(=O)NCc3ccco3)nc2n1`, the fluorescence intensity is 3150. As to `C=CCN(CC=C)S(=O)(=O)c1ccc(C(=O)Nc2nc3c(s2)CCc2ccccc2-3)cc1`, the fluorescence intensity is 11000.

For `Cc1ccc2c(c1)nnc1nnc(SCC(=O)O)n12`, the fluorescence intensity is 6320. Regarding `NC(=O)Nc1cccc(C(F)(F)F)c1`, the fluorescence intensity was 23300 (active). Then `CCOC(=O)c1cc(NC(=O)c2ccc(Cl)cc2)c(=O)oc1-c1ccccc1`, with 5720. Then `Cc1cc(C(=O)Nc2nnc(C3CC3)s2)c(C)s1`, with 5450; and `CSc1nsc(SCC(=O)Nc2cc(C(=O)O)ccc2C)n1`, with 4170; and `O=C(CCc1ccc(S(=O)(=O)N2CCOCC2)cc1)Nc1ccc2ccccc2c1`, with 21400 (active). Regarding `CN(C)CCNC(=O)C(C(=O)c1ccccc1)n1ccccc1=O` (stereo unspecified), the fluorescence intensity is 23600 (active). Then `Cc1c(C(=O)NCC2CC2)sc(=O)n1Cc1cccc(F)c1`, with 5240.

The values are drawn from PubChem BioAssay AID624483 (NMMLSC, 2012).
